Test results from the supplement of paper PMC10849652.
About 7,900 targets were measured; listed, in parts, are those with a hit and a random draw of the rest. About 0.6% of all pairs of compound and target were hits.

Compound: c1cn2cc(-c3ccc4cn[nH]c4c3)nc(Nc3ccc(N4CCOCC4)cc3)c2n1 [entospletinib]
Assay: log2 fold change, soluble protein after heating vs DMSO (PISA); higher = thermal stabilisation; K562 cells, 10 uM, 30 min; active = over 0.2 and 3.5 SD of the protein, either way, in both replicates (recomputed)
In short: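 K562 cells at 2×10^6 cells/mL were exposed to 10 μM compound for 30 min, then aliquots were heated for 3 min across 48°C-58°C, pooled, and extracted in PBS containing 0.5% NP-40 at 4°C. The supernatant after 21,000xg for 90 min was taken as soluble protein and measured by TMTpro 16plex LC-MS/MS with channel sums equalised. Thermal stability is reported relative to control samples, with values from duplicates. Fold changes are given on a log2 scale.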

UniProt Q13362, sequence (Q13362 whole entry, looked up): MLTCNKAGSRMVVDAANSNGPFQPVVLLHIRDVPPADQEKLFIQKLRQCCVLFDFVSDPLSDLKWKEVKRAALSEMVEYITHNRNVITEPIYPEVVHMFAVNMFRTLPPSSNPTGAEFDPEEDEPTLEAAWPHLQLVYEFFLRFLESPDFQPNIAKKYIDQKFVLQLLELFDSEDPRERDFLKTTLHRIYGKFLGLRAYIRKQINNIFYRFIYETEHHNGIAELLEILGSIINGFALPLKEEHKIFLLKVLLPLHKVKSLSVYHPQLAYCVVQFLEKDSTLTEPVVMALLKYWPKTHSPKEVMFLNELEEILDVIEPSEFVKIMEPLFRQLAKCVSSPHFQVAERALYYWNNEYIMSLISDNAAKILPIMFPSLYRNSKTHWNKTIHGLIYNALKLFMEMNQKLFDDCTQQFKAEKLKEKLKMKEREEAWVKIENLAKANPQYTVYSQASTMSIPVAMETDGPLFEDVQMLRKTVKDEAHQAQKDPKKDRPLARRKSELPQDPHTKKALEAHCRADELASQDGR
UniProt P50336, sequence (P50336 whole entry, looked up): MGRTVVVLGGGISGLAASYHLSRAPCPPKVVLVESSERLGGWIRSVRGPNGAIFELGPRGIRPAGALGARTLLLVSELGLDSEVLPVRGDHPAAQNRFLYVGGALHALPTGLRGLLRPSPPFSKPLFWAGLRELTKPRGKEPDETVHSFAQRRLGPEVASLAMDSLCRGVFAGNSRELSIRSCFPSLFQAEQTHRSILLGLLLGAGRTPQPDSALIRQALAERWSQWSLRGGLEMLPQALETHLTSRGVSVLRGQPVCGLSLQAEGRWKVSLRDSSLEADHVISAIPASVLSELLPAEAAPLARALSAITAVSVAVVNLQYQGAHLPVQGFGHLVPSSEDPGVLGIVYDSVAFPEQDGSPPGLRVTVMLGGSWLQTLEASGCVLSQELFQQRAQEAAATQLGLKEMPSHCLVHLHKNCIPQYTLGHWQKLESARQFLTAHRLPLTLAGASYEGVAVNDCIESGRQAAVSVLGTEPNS
UniProt Q9NP80, sequence (Q9NP80 whole entry, looked up): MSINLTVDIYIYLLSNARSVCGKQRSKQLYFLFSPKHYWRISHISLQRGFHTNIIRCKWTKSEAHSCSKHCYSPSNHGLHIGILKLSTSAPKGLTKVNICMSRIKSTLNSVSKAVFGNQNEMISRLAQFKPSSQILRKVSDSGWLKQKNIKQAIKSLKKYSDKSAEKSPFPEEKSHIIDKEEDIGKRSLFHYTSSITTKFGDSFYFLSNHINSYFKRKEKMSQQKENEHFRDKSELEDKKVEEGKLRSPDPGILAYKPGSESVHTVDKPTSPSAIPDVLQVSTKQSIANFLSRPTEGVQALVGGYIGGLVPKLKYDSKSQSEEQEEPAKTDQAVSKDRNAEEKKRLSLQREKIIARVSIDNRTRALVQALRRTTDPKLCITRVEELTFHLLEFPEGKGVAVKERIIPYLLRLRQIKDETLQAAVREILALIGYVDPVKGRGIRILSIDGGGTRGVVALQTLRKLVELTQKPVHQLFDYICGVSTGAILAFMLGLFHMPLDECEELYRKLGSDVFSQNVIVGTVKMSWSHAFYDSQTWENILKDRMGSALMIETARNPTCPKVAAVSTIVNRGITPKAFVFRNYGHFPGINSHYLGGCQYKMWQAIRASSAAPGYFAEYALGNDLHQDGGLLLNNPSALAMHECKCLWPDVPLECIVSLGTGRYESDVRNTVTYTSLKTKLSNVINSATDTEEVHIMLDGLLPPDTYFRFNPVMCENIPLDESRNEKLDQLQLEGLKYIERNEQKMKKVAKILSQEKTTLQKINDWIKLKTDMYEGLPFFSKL
UniProt P51665, sequence (P51665 whole entry, looked up): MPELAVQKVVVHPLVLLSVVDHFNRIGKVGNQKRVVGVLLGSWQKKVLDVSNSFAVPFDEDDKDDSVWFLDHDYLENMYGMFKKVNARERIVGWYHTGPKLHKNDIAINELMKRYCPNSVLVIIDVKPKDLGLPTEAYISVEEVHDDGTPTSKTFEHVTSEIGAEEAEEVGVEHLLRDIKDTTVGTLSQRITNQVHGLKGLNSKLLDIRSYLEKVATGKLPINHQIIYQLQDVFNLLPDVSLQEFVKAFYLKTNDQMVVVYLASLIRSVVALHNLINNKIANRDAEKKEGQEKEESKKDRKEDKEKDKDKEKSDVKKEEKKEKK
UniProt Q96AD5, sequence (Q96AD5 whole entry, looked up): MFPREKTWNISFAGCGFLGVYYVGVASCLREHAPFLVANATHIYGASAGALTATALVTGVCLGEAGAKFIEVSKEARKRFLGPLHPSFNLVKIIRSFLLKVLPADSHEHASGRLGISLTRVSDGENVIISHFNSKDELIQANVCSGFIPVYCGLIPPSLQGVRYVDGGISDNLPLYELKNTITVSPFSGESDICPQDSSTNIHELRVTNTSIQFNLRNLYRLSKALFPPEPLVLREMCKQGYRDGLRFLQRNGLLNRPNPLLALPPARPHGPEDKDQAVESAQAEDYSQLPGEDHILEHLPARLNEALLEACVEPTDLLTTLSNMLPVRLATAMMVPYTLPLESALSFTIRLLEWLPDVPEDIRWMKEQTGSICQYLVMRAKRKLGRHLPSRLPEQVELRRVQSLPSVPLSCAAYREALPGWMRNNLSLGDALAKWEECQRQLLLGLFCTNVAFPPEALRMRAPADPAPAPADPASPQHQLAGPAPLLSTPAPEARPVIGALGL
UniProt Q02156, sequence (Q02156 whole entry, looked up): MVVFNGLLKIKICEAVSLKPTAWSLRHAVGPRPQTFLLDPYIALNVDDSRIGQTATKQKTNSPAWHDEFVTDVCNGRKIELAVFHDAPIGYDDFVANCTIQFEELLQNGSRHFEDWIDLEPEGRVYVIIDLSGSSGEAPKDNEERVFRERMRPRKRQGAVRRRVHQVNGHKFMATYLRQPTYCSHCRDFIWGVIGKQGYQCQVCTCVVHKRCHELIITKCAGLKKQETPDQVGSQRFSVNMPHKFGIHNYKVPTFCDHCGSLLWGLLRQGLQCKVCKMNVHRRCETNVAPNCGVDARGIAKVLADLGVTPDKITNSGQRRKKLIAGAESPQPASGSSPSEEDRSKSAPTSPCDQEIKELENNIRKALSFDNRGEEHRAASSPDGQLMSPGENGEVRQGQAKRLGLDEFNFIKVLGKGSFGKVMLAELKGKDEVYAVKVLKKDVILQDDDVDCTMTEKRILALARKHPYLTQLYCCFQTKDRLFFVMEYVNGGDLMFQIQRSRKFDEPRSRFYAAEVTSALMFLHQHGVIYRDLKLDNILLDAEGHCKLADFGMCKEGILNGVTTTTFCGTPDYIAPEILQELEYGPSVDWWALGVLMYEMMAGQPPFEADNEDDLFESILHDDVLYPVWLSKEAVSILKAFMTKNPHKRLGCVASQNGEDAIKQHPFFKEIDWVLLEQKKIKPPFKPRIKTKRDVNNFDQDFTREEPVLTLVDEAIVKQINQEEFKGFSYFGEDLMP
UniProt P48556, sequence (P48556 whole entry, looked up): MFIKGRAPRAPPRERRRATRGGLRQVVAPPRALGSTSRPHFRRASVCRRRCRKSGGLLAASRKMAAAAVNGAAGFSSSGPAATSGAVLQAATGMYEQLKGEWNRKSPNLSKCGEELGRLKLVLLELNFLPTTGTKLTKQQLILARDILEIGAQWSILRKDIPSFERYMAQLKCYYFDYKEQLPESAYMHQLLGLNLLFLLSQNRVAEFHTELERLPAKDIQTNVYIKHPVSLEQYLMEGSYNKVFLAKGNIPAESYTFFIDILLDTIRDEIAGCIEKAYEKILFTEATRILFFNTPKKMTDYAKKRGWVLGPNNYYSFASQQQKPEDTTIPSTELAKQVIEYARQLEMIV
UniProt P46020, sequence (P46020 whole entry, looked up): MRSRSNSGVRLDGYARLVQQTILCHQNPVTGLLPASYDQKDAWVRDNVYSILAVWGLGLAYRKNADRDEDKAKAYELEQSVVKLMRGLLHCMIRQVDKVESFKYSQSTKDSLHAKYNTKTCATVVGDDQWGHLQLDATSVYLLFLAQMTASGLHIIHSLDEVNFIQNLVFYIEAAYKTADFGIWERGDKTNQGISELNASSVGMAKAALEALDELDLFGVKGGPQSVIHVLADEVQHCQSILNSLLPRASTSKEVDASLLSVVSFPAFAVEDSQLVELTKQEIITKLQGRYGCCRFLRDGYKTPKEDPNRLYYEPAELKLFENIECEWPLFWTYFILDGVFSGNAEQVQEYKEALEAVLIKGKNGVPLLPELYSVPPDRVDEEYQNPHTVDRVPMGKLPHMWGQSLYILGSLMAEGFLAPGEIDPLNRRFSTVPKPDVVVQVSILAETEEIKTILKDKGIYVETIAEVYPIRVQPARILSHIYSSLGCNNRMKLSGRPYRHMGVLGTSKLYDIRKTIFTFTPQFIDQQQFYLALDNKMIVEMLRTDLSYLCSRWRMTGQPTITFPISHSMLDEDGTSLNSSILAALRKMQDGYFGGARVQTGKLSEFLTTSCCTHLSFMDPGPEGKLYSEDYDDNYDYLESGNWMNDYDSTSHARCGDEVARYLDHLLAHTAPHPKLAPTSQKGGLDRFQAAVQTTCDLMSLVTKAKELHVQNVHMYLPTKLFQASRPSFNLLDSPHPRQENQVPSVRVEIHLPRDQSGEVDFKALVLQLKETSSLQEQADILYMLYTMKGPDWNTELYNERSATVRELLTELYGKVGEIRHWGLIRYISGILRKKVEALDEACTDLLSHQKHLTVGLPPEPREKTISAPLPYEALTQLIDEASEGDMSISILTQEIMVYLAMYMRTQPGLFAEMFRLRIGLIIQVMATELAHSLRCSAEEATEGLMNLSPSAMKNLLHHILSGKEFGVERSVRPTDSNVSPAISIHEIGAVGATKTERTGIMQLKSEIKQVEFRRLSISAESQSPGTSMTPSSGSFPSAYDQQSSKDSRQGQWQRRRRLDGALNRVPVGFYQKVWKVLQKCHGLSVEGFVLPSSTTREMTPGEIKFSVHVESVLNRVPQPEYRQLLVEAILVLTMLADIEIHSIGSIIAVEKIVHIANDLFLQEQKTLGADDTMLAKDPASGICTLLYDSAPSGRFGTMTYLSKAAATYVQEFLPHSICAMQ

log2 fold change, inactive:
PHC3 isoform 7 (UniProt Q8NDX5) -0.215
PAK4 (UniProt O96013) -0.002
PHKA2 (UniProt P46019) -0.043
PTPN23 (UniProt Q9H3S7) -0.031
PIK3R1 (UniProt P27986) -0.045
PNPLA2 (UniProt Q96AD5) -0.056
PRKAG1 isoform 3 (UniProt P54619) -0.018
PGM3 isoform 4 (UniProt O95394) -0.047
PRKAR1A (UniProt P10644) 0.389
PTDSS1 (UniProt P48651) 0.147
PPIL1 (UniProt Q9Y3C6) 0.052
PRKCD (UniProt Q05655) 0.018
PDCD2L (UniProt Q9BRP1) -0.012
PIK3CD (UniProt O00329) -0.206
PPP2R5C isoform 2 (UniProt Q13362) -0.041
PSMD7 (UniProt P51665) 0.064
PRKCA (UniProt P17252) -0.054
PPOX (UniProt P50336) 0.028
PIP4K2B (UniProt P78356) -0.04
PRKCE (UniProt Q02156) 0.016
PPP2R5C isoform 5 (UniProt Q13362) -0.012
PHKA1 (UniProt P46020) 0.063
PSMD8 (UniProt P48556) 0.012
PSMB9 (UniProt P28065) -0.251
PJA2 (UniProt O43164) -0.009
PPP4R3B (UniProt Q5MIZ7) -0.064
PRMT8 (UniProt Q9NR22) 0
PSMC5 (UniProt P62195) 0.005
PRKCG (UniProt P05129) 0.044
POLR2A (UniProt P24928) 0.162
PTEN isoform 2 (UniProt P60484) 0.025
PTPA (UniProt A6PVN8) -0.004
PPP2R5E (UniProt Q16537) -0.078
PNPLA8 (UniProt Q9NP80) -0.015
PRPF38B (UniProt Q5VTL8) 0.032
PKN2 (UniProt Q16513) 0.007
PDCD6IP (UniProt Q8WUM4) 0.023
PEX7 (UniProt O00628) -0.01
